# Activity calls are given as the source filed them.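 The calls were made as follows, unless noted: active = NADPH fluorescence slope more negative than the mean of all samples by about 3 SD, 99.7% confidence; inactive = the rest.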
# Key:
# [1] = inhibitors of TNFa-induced NFkB p65 translocation, primary screen, imaging, HUVEC, MLSMR starter and 10KST1 sets (AID 438;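 active = inhibition above 20% together with a positive visual image hit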;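 also: compound added about 3h40 before a 20 min TNFalpha stimulation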;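 as to inhibition: signal is the nuclear over cytoplasmic p65 intensity ratio per well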); conditions: HUVEC TNFa-induced p65 nuclear translocation; cell count: measured here: nuclei count (cytotoxicity indicator), at 2.08 µM unless noted; inhibition: at 2 µM, stronger effect = higher value unless noted
# [2] = inhibitors of E-selectin induction by TNFa, primary screen, imaging, HUVEC, immunofluorescence, MLSMR starter and 10KST1 sets (AID 487;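 active = visually confirmed hit in the image check and inhibition above 20%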;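 as to inhibition: signal is fraction of cell area covered by stained E-selectin grains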;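 as to nuclei count: 100% = median nuclei count of all wells on the same plate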); conditions: HUVEC TNFalpha-induced E-selectin immunofluorescence imaging, at 2 µM; inhibition: stronger effect = higher value; nuclei count: measured here: cell number, toxicity
# [3] = DUSP6 inhibitors restoring Erk phosphorylation by chemical complementation, primary imaging in DUSP6-transfected HeLa (AID 609;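 active = compounds giving at least 50% inhibition in the cell-based MKP-3 phosphatase rescue imaging test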;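 as to inhibition: phospho-Erk level distribution per well compared with pooled transfected vehicle control wells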); conditions: HeLa MKP-3 transfected, phospho-Erk imaging KS statistic, at 10 µM
# [4] = molecular target: Dual specificity protein phosphatase 6 (Homo sapiens) (UniProt Q16828); experiment: as above; conditions: HeLa MKP-3 transfected, phospho-Erk imaging KS statistic, at 10 µM, stronger effect = higher value
# [5] = molecular target: Voltage-gated potassium channel subunit beta-2 (Rattus norvegicus) (UniProt P62483); experiment: KvBeta enzyme negative modulators, primary screen, biochemical, NADPH fluorescence (AID 622;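 active = fluorescence slope higher than the sample average by over 3 SD, cut at about -0.22 in these data, passing the limit was not always enough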;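 also: slope of raw intensity against log time taken from 70 to 1610 s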); conditions: recombinant KvBeta, 4-cyanobenzaldehyde reduction, at 10 µM, stronger effect = higher value
# [6] = molecular target: Voltage-gated potassium channel subunit beta-2 (Rattus norvegicus) (UniProt P62483); experiment: KvBeta positive modulators, primary screen, biochemical, NADPH fluorescence (AID 623); conditions: Recombinant KvBeta, NADPH fluorescence decrease slope, 10 min; at 10 µM; stronger effect = lower value;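 also: fluorescence intensity change per second fitted from 20 to 320 s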
# [7] = molecular target: Alpha-2C adrenergic receptor (Homo sapiens) (UniProt P18825); experiment: modulators of alpha2C/GIRK thallium flux, primary screen, cell-based, HEK293 alpha2C/GIRK1/2 (AID 624;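 active = fluorescence slope after compound addition differing from the mean of all screened samples at 99.7% confidence, in either direction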;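 also: slope of fluorescence ratio to pre-addition baseline per second over 15 to 24 s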); conditions: thallium flux BTC fluorescence, at 10 µM, actives lie on both sides
# [8] = inhibitors of larval lipid processing in zebrafish, primary screen, whole organism, PED6 fluorescence, gall bladder and intestine (AID 686;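 active = a full or partial loss of lipid-probe fluorescence in the fish gall bladder, intestine or both, judged by eye; inactive = no fluorescence loss, or compound toxic to the fish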;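 also: larvae 5 to 7 days old with five fish per well; signal comes from phospholipase A2 cleavage of quenched PED6 carried via bile; overnight exposure to compound and PED6 before scoring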); conditions: Zebrafish larvae PED6 lipid processing, fluorescence scoring
# [9] = inhibitors of Chlamydomonas gravitaxis, primary screen, whole organism, Chlamydomonas reinhardtii, WT vs cilia-less mutant, absorbance, 96-well (AID 463189;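 active = inhibition at or above 50% relative to wild type and mutant plate controls; inactive = inhibition below 50%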;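 also: 0% = wild type cc124 cells in DMSO and 100% = ciliumless bld1 mutant cells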); conditions: OD600 absorbance, 2 days, at 10 µM, stronger effect = higher value
# [10] = molecular target: Muscarinic acetylcholine receptor M4 (Homo sapiens) (UniProt P08173); experiment: compounds altering M4/GIRK thallium flux, either direction, primary screen, M4 allosteric agonist project, cell-based, HEK293 M4/GIRK, BTC-AM (AID 625;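 active = fluorescence slope after compound addition differing from the mean of all tested samples at 99.7% confidence, mostly higher but some lower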;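 also: thallium influx through GIRK channels coupled to M4 in HEK293 cells with BTC-AM dye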); conditions: at 10 µM, actives lie on both sides
# [11] = measured here: cell density z-score
# [12] = measured here: nuclear c-Myc green intensity z-score
# [13] = measured here: nuclear pErk red intensity z-score, stronger effect = higher value
# Voltage-gated potassium channel subunit beta-2 (Rattus norvegicus), sequence (P62483 whole entry, looked up): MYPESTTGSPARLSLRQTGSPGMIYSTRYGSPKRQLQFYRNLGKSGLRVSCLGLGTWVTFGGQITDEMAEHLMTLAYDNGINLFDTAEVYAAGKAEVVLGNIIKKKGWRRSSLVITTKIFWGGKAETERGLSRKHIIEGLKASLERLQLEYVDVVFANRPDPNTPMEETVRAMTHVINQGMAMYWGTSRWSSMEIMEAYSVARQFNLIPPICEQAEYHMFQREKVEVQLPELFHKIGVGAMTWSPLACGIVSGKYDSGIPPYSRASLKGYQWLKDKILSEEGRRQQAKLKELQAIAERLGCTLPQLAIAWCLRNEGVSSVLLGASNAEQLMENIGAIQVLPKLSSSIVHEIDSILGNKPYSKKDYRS
# Dual specificity protein phosphatase 6 (Homo sapiens), sequence (Q16828 whole entry, looked up): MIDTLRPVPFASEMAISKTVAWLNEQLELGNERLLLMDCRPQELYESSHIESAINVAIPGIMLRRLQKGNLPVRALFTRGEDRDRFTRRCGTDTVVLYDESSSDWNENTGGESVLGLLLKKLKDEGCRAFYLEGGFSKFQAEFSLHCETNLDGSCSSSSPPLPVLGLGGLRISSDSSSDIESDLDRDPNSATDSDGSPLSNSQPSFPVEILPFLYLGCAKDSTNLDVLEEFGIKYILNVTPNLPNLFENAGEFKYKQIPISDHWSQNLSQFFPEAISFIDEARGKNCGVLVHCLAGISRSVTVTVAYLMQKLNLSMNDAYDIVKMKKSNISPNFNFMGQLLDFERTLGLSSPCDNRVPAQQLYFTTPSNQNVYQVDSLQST
# Alpha-2C adrenergic receptor (Homo sapiens), sequence (P18825 whole entry, looked up): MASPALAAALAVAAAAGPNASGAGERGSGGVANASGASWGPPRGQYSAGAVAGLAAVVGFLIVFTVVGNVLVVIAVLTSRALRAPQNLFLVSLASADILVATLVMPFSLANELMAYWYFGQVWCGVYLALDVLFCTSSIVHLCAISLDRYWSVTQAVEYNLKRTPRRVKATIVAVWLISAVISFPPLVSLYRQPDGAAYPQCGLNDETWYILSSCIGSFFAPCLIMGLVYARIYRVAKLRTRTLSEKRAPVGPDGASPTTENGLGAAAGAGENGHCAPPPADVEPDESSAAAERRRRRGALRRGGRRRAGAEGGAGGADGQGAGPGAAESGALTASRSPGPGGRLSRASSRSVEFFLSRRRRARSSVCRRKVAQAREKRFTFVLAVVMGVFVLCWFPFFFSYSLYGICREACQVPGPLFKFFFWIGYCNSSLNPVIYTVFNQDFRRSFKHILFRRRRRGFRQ
# Muscarinic acetylcholine receptor M4 (Homo sapiens), sequence (P08173 whole entry, looked up): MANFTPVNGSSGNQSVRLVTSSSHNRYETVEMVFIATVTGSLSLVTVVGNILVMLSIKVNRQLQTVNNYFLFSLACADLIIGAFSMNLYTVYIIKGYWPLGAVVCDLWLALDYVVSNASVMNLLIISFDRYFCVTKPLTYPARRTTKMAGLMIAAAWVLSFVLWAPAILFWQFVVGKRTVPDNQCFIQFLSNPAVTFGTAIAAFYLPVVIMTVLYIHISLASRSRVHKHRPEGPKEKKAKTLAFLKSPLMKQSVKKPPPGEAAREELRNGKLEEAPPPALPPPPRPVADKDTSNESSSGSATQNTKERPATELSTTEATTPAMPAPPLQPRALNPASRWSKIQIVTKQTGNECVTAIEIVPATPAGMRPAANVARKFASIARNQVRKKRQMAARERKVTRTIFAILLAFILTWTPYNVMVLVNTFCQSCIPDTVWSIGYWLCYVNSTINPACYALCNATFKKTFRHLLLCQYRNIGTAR
Structure (SMILES),cell count [1],inhibition [1],inhibition [2],nuclei count [2] [%],"z-score [3, 11]","z-score [3, 12]","z-score [3, 13]",inhibition [4],fluorescence slope [5],NADPH fluorescence slope [6],slope [7],outcome [8],inhibition [9],fluorescence slope [10]
C=CCC1(CN2CCCCCC2=O)C(=O)NC(=O)NC1=O,656,4% (inactive),-118% (inactive),148,-0.0973,0.0168,-1.06,11.3% (inactive),-0.517 (inactive),-6.8e-05 (inactive),0.00505 (inactive),inactive,-7.71% (inactive),–
O=c1c(C=NCCN2CCNCC2)c(O)n(C2CCCCC2)c(=O)n1C1CCCCC1,583,-5.8% (inactive),-162% (inactive),138,0.0473,0.939,0.718,3.97% (inactive),-0.516 (inactive),-3.1e-05 (inactive),0.00535 (inactive),inactive,2.5% (inactive),–
COc1ccc(-n2c(SC)nc3ccccc3c2=O)cc1,594,-3.7% (inactive),-93.7% (inactive),134,-0.0992,-1.67,-0.0859,4.25% (inactive),-0.492 (inactive),-0.000141 (inactive),0.00471 (inactive),inactive,12.5% (inactive),–
CC(=O)C1(c2ccccc2)CCNCC1,472,0.5% (inactive),-152% (inactive),138,-0.428,0.195,0.843,7.93% (inactive),-0.522 (inactive),-4.6e-05 (inactive),0.00442 (inactive),inactive,14.1% (inactive),–
CCCCCCn1c(O)c(C=NCCN2CCCCC2)c(=O)[nH]c1=O,667,-17.9% (inactive),-47.5% (inactive),141,0.204,-1.24,-1.39,12.7% (inactive),-0.423 (inactive),-2.4e-06 (inactive),0.00602 (inactive),inactive,12.8% (inactive),–
O=c1[nH]c(=O)n(C2CCCCC2)c(O)c1C=NCCCn1ccnc1,684,-20.4% (inactive),-84.3% (inactive),153,1.04,-1.34,-0.814,6.04% (inactive),-0.428 (inactive),6.8e-06 (inactive),0.00637 (inactive),inactive,0.521% (inactive),–
CC1(C)CC(n2[nH]c(=O)c3c2NC(=O)CSC3c2ccccc2)CCO1 (stereo unspecified),532,10.5% (inactive),-152% (inactive),128,-0.163,0.684,-0.467,1.75% (inactive),-0.501 (inactive),-2.3e-05 (inactive),0.00596 (inactive),inactive,-16.8% (inactive),–
COC(=O)C(c1ccccc1)N1CCCCCC1 (stereo unspecified),730,0.3% (inactive),20.3% (inactive),165,-0.512,1.36,1.38,-11.4% (inactive),-0.406 (inactive),-3.5e-05 (inactive),–,inactive,-6.36% (inactive),0.0047 (inactive)
CCOC(=O)[C@]1(C#N)[C@@H]2C=CC(C(C)=O)=CN2[C@@H](C(N)=O)[C@@H]1c1ccsc1,560,-5.3% (inactive),-130% (inactive),212,0.77,0.227,-0.321,-2.91% (inactive),-0.358 (inactive),-1.4e-05 (inactive),-0.00125 (inactive),inactive,13.7% (inactive),–
O=c1[nH]c(=O)n(Cc2ccco2)c(O)c1C=NCc1ccc2c(c1)OCO2,562,-4.8% (inactive),50.7% (inactive),148,-1.72,-1.79,-0.396,-8.76% (inactive),-0.254 (inactive),-1.2e-06 (inactive),0.00624 (inactive),inactive,18.3% (inactive),–
CCCCCCn1c(O)c(C(C)=NC)c(=O)[nH]c1=O,556,-6.2% (inactive),-77.6% (inactive),162,0.993,-1.06,1.3,-0.608% (inactive),-0.503 (inactive),-6.1e-05 (inactive),0.00581 (inactive),inactive,-6.02% (inactive),–
COCC(C)OC(=O)c1c(N)n(Cc2ccco2)c2nc3ccccc3nc12 (stereo unspecified),433,-9.3% (inactive),-115% (inactive),147,-0.578,0.931,-0.00965,-11.9% (inactive),-0.0512 (inactive),-2.8e-07 (inactive),0.0047 (inactive),inactive,7.25% (inactive),–
CCN(CC)CCN=C(C)c1c(O)n(-c2ccccc2OC)c(=O)[nH]c1=O,564,0.8% (inactive),-34% (inactive),88.8,-0.563,-1.02,1.36,-2.91% (inactive),-0.555 (inactive),-2.8e-05 (inactive),0.0051 (inactive),inactive,-0.4% (inactive),–
CCN(CC)c1ccc(N=Cc2c(O)n(-c3ccccc3C)c(=O)[nH]c2=O)cc1,337,3.8% (inactive),-48.3% (inactive),172,-0.126,0.959,0.0511,7.01% (inactive),-0.394 (inactive),-0.000163 (inactive),0.00909 (inactive),inactive,24.7% (inactive),–
CC(C)Cc1[nH]c(=O)c(C#N)c2c1CCC2,490,8.7% (inactive),-51.3% (inactive),119,0.582,0.998,-0.369,-1.75% (inactive),-0.439 (inactive),-4.3e-06 (inactive),0.00495 (inactive),inactive,20.8% (inactive),–
CCN(CC)CCCC(C)N=C(c1ccccc1)c1c(O)n(C)c(=O)n(C)c1=O (stereo unspecified),617,-1.4% (inactive),-14.1% (inactive),134,0.00172,-0.468,1.57,-1.12% (inactive),-0.507 (inactive),-7.1e-05 (inactive),0.00446 (inactive),inactive,8.34% (inactive),–
O=C1C2CCN(CC2)[C@@H]1Cc1ccc2ccccc2c1O,542,-18.4% (inactive),-159% (inactive),135,0.277,-1,-0.726,9.91% (inactive),-0.498 (inactive),-6.4e-05 (inactive),0.00747 (inactive),inactive,9.49% (inactive),–
CCCCSP1(=S)NCCCO1 (stereo unspecified),490,-12.8% (inactive),-2.8% (inactive),116,0.851,-1.48,-1.55,9.39% (inactive),-0.465 (inactive),-0.000374 (inactive),0.00445 (inactive),inactive,18.8% (inactive),–
Cc1c(N=Cc2c(O)n(CCc3ccc(F)cc3)c(=O)[nH]c2=O)c(=O)n(-c2ccccc2)n1C,647,-28% (inactive),-9.6% (inactive),155,-1.16,-1.2,1.06,-0.624% (inactive),-0.389 (inactive),-4.5e-05 (inactive),0.0062 (inactive),active; weak signal in gallbladder and intestine,8% (inactive),–
CCCCCCn1c(O)c(C=NCCCn2ccnc2)c(=O)[nH]c1=O,654,-20.1% (inactive),13.9% (inactive),134,1.42,-1.88,-0.817,2.71% (inactive),-0.5 (inactive),-2e-06 (inactive),0.0065 (inactive),inactive,13.6% (inactive),–
O=c1[nH]c(=O)n(-c2cccc(Cl)c2)c(O)c1C=NCCN1CCCCC1,506,1.5% (inactive),-67.4% (inactive),143,-0.817,1.06,1.7,15% (inactive),-0.435 (inactive),-5.4e-05 (inactive),0.00582 (inactive),inactive,-0.905% (inactive),–
CCOc1ccc(-n2c(O)c(C=Nc3ccc(N(CC)CC)cc3)c(=O)[nH]c2=O)cc1,366,-4.7% (inactive),-63.9% (inactive),138,0.258,-1.14,0.567,14% (inactive),-0.361 (inactive),-0.000118 (inactive),-0.0068 (active),inactive,-4.04% (inactive),–
CCOC(C(=O)OCC(O)CN(CC)CC)(c1ccccc1)c1ccccc1 (stereo unspecified),598,-12.4% (inactive),-341% (inactive),184,-0.241,-0.53,1.71,-5.89% (inactive),-0.446 (inactive),-0.000326 (inactive),0.00508 (inactive),inactive,19.6% (inactive),–
COC(=O)C(O)(c1c[nH]c2ccccc12)C(F)(F)F (stereo unspecified),466,-0.7% (inactive),-19.2% (inactive),112,0.726,0.429,-1.12,-5.26% (inactive),-0.373 (inactive),1.2e-05 (inactive),0.00556 (inactive),inactive,-11.1% (inactive),–
CCCCn1c(O)c(C=NCCN2CCCCC2)c(=O)[nH]c1=O,430,0.6% (inactive),17.7% (inactive),87.8,0.907,-2.11,-0.0585,-4.7% (inactive),-0.489 (inactive),9.8e-06 (inactive),0.00621 (inactive),inactive,3.56% (inactive),–
CC(=O)OC1(Cc2ccccc2)CN2CCC1c1ccccc12 (stereo unspecified),574,-15.2% (inactive),-118% (inactive),130,0.311,-0.615,0.994,-9.91% (inactive),-0.516 (inactive),-4e-05 (inactive),0.00421 (inactive),inactive,14.3% (inactive),–
CCOc1ccc(Cc2c(O)[nH]c(=O)[nH]c2=O)cc1,618,-8.4% (inactive),-94.6% (inactive),180,-2.58,1.33,1.61,3.56% (inactive),-0.34 (inactive),-3.4e-06 (inactive),0.00464 (inactive),inactive,18.5% (inactive),–
